# Several values for one entry are separate records, joined by “and”; a condition that tells them apart may be missing. Equal entries are not always repeated. Hit rate of the full screen: of about 16,000 compounds, about 2,600 (16%) were called active. About 20% were inconclusive and are not listed. Calls follow the shape of the dose curve; as a rule, active = well fitted curve in the direction sought with a large enough effect; inconclusive = small, poorly fitted or top-dose-only effect, or effect the other way; inactive = no such curve, though single readings can be large or run the other way. The list is a sample of the results.
# Biological target: Cytochrome P450 2D6 (Homo sapiens) (UniProt P10635)
# Sequence (P10635 whole entry, looked up): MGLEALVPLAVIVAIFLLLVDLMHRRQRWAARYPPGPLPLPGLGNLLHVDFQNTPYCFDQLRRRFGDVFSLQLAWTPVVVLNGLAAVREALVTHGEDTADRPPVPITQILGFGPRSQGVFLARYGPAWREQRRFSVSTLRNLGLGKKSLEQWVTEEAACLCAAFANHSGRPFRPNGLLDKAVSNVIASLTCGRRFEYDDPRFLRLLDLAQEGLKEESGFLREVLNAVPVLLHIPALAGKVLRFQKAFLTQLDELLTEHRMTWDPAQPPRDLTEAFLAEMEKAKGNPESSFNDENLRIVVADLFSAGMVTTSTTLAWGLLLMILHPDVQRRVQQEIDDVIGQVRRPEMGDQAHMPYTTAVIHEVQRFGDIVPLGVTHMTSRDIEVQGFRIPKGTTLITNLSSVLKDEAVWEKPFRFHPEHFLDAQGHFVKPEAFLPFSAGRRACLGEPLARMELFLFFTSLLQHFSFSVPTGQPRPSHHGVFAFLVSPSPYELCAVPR
# Assay: Cytochrome panel assay with activity outcomes
# Conditions: recombinant CYP, pro-luciferin dealkylation, luminescence, p450-cyp2d6; series mostly up to 57.1 µM; activity, negative = inhibition: at the top concentration
# % is scaled to controls: 0 for no effect and ±100 for the full control effect.
Structure (SMILES),"activity, negative = inhibition",AC50
CCOC(=O)c1nnc(-c2ccccc2)nc1NCc1ccccc1,-17.8% (inactive),
CCOC(=O)c1ccc(NC(=O)COc2ccccc2OC)cc1,-1.48% (inactive),
COc1cccc(/C(O)=C2/C(=O)C(=O)N(Cc3cccnc3)C2c2ccco2)c1 (configuration not stated),1.15% (inactive),
Cc1cc(Cc2cc(C)cc(C(C)(C)C)c2O)c(O)c(Cc2cc(C)cc(C(C)(C)C)c2O)c1,-2.96% [at 11.4 µM] (inactive),
CCCCCCCC/C=C\CCCCCCCC(=O)N[C@@H](CO)Cc1ccc(O)cc1,,0.126 µM (active)
COc1ccc([N+](=O)[O-])cc1NC(=S)NC(NC(=O)Cc1ccc(OC)c(OC)c1)C(Cl)(Cl)Cl (configuration not stated),,0.355 µM (active)
Cc1ccccc1-c1nc(CS(=O)CC(=O)NCCN2CCN(Cc3ccccc3)CC2)c(C)o1 (configuration not stated),,14.1 µM (active)
CCCC[C@@H]1C[C@H]1C(NC(=O)c1cccnc1)c1ccc(-c2ccccc2)cc1 (some centres not stated),-5.63% (inactive),
O=C1S/C(=C/c2ccc(N3CCOCC3)o2)C(=O)N1Cc1ccc(F)cc1,-5.57% (inactive),
CS(=O)(=O)c1nc2ccccc2n1Cc1ccccc1,-21.3% (inactive),
COC(=O)[C@@H]1CC[C@H](C)[C@@H](c2ccc(C)cc2)N1C(=O)c1ccc(/C=N\O[C@@H](C)c2cn([C@H](CO)Cc3ccccc3)nn2)cc1,12.4% [at 11.4 µM] (inactive) and -16.1% [at 11.4 µM] (inactive),
Cc1oc(-c2ccccc2Cl)nc1CSCC(=O)NC1CC1,-21.5% (inactive),
O=C1CC(=Nc2ccccc2)NN1c1ccccc1,-10.4% (inactive),
C/C=C\C[C@H](C)[C@H](O)[C@H]1C(=O)N[C@@H](CC)C(=O)N(C)CC(=O)N(C)[C@@H](CC(C)C)C(=O)N[C@@H](C(C)C)C(=O)N(C)[C@@H](CC(C)C)C(=O)N[C@@H](C)C(=O)N[C@@H](C)C(=O)N(C)[C@@H](CC(C)C)C(=O)N(C)[C@@H](CC(C)C)C(=O)N(C)[C@@H](C(C)C)C(=O)N1C,-1.21% [at 25.6 µM] (inactive),
Cc1nnsc1SC(C)C(=O)O (configuration not stated),-11% (inactive),
COc1ccc(C(=O)N2CCC3(CCCN(C)C3)CC2)cc1,3.52% (inactive),
CCC1C(=O)OCC1Cc1cncn1C (configuration not stated),-17.8% (inactive),
N[C@H](C(=O)O)C1[C@H](C(=O)O)[C@H]1C(=O)O (some centres not stated),,7.94 µM (active)
O=C(c1ccc(Cl)cc1)N1CCN(C(=O)c2ccco2)CC1,7.09% (inactive),
CC(C)N(C(=O)CSc1nc2ccccc2n1-c1ccccc1)C(C)C,-26.4% (inactive),
CCn1c(CCNC(=O)c2ccc(Cl)cc2Cl)n[nH]c1=S,-18.4% (inactive),
Cc1ccc(-c2cc(-c3nnc(SCC(=O)NC(C)C(C)C)n3N)c3ccccc3n2)cc1 (configuration not stated),-4.49% (inactive),
COc1ccc([C@@H](Nc2ccccn2)c2cc(C(C)(C)C)cc(C(C)(C)C)c2O)cc1,-16.7% [at 11.4 µM] (inactive),
COc1ccc(/C=C(/NC(C)=O)C(=O)O)cc1,-28.3% (inactive),
CC(=O)OCc1nc2ccccc2s1,14% (inactive),

Structure (SMILES),"activity, negative = inhibition",AC50
CO[C@H]1COC(=O)C/C=C\[C@H](C)[C@@H](NS(=O)(=O)c2ccc(C)cc2)COC(=O)CCC[C@@H]1C,8.76% [at 11.4 µM] (inactive),
Cc1ccccc1-c1ccc2ncnc(-n3ccnc3)c2c1,,25.1 µM (active)
COCCNC(=O)CCn1c(=O)oc2ccccc21,28.9% (inactive),
CC[C@@H]1CN2CCc3cc(OC)c(OC)cc3[C@H]2C[C@@H]1C[C@H]1NCCc2cc(OC)c(OC)cc21,1.63% [at 25.6 µM] (inactive),
COc1ccc(/C=C2/S/C(=N/N=C3\CC4CCC3(C)C4(C)C)NC2=O)cc1 (configuration not stated),-4.41% (inactive),
COC(=O)C1C(=O)C2=C(CC1C)NC(=O)CC2c1cccc(C)c1 (configuration not stated),0.378% (inactive),
Cc1ccc(CNC(=O)C2(NC(=O)Nc3ccc(C)cc3)CCCCC2)cc1,-4.3% (inactive),
Nc1nc2c(nc(Br)n2[C@@H]2O[C@H]3COP(=O)(O)O[C@@H]3[C@H]2O)c(=O)[nH]1,-1.47% (inactive),
O=C(CN1CCN(S(=O)(=O)c2ccc(Cl)cc2)CC1)Nc1ccc2c(c1)OCO2,,2.51 µM (active)
CN1CCN(c2ncc3nc(-c4cccs4)c(=O)n(CCc4ccccc4)c3n2)CC1,-7.46% (inactive),
O=[N+]([O-])c1cccnc1N1CCOCC1,-5.33% (inactive),
COc1ncc2nc(C)c(=O)n(-c3ccccc3)c2n1,-4.68% (inactive),
CN(C)c1ccc(-c2ccc3ncnc(NC4CC4)c3c2)cc1,-18.2% (inactive),
C[C@H](N)C(=O)OC(C)(C)Cc1ccc(Cl)cc1,,12.6 µM (active)
COC(=O)[C@@]1(Cc2ccc(F)cc2)[C@H]2c3cc(C(=O)N4CCCC4)n(Cc4c(CO)[nH]cc(C)c4=O)c3C[C@H]2CN1C(=O)c1ccccc1,,12.6 µM (active)
O=C(O)/C=C\c1cnc[nH]1,-4.82% (inactive),
Cc1cc(SC(C)C(=O)Nc2c(C)n(C)n(-c3ccccc3)c2=O)nc2ccccc12 (configuration not stated),-1.98% (inactive),
COc1ccc(-c2csc(NC(=O)CCn3cnc4ccccc4c3=O)n2)cc1OC,-11.6% (inactive),
CC[N+](C)(CC)CCC[n+]1c(-c2ccccc2)c2cc(N)ccc2c2ccc(N)cc21,,6.31 µM (active)
O=C(NC(=S)Nc1cccc(Cl)c1N1CCCC1)c1ccc(-c2cccc([N+](=O)[O-])c2)o1,1.82% (inactive),
Cc1cc(C)cc(-n2nnnc2SCC(=O)Nc2nc(-c3ccc(Cl)cc3)cs2)c1,-11.9% (inactive),
O=C1OCCC1Sc1nnc(-c2ccc(O)cc2)o1 (configuration not stated),-8.18% (inactive),
Cc1ccccc1C(=O)c1c[nH]c(C(=O)NCC2CCCO2)c1 (configuration not stated),28.3% (inactive),
CCOc1ccc2nc3cc(N=Nc4ccc(N)nc4N)ccc3c(N)c2c1,-4.78% [at 11.4 µM] (inactive),
CCn1cc(C(=O)NCC(=O)OC)c2cc(OC)c(OC)cc2c1=O,0.174% (inactive),

Structure (SMILES),"activity, negative = inhibition",AC50
Oc1oc(-c2ccccc2)nc1C=Nc1ccccc1,4.46% (inactive),
COc1ccc(/C=N/n2cnc3c([nH]c4ccc(Br)cc43)c2=O)cc1CN1CCOCC1,-11.5% (inactive),
COC(=O)N1CCC2(CC1)CCN(c1ccccc1)CC2,-15.3% (inactive),
COC(=O)[C@@H]1O[C@@H](SCCN)[C@@H](O)[C@H](O)[C@H]1O,-0.405% [at 11.4 µM] (inactive),
CN(C)/C(CN1CCOCC1)=C1\N=C(c2ccccc2)OC1=O,5.8% (inactive),
CCNC(=O)c1c(NC(C)=O)sc2c1CCCC2,4.74% (inactive),
CCNc1ncc2nc(CCc3ccccc3)c(=O)n(C)c2n1,,1.58 µM (active)
C=CC[C@@H](C(=O)O)c1ccccc1,1.94% [at 11.4 µM] (inactive),
COc1ccc(Sc2ccc(NC(=O)c3ccccc3Cl)cc2C#N)cc1,-7.88% (inactive),
CC(C)(C)N1C(=O)[C@H]2[C@@H]3[C@H](O)[C@H](O)CC(=O)[C@H]3CC[C@H]2C1=O,7.18% [at 11.4 µM] (inactive),
Cc1ccc2nc(-c3ccc(NC(=O)Cc4cccs4)cc3)[nH]c2c1,-5.32% (inactive),
COc1cccc(-c2ccc3ncnc(NCCc4c[nH]c5ccc(OC)cc45)c3c2)c1,,2.51 µM (active)
OC[C@@H](O)COc1cccc2ccccc12,8.76% (inactive),
CN(C)CCNS(=O)(=O)N(C)C,5.07% [at 11.4 µM] (inactive),
O=C1CC(N2CCN(C(c3ccccc3)c3ccccc3)CC2)C(=O)N1Cc1ccc(N2CCCC2=O)cc1 (configuration not stated),-26.1% (inactive),
O=C(O)c1cc(=O)cc(C(=O)O)[nH]1,2.14% (inactive),
CC(=O)SC[C@@H](Cc1ccccc1)C(=O)NCC(=O)OCc1ccccc1,,0.316 µM (active)
COc1ccc(-n2c(=O)c(C)nc3cnc(Nc4cccc(OC)c4)nc32)cc1,-12.9% (inactive),
COCCN1C(=O)C(=O)/C(=C(/O)c2cccc(OC)c2)C1c1ccc(C)o1 (configuration not stated),,inactive
CN(C)C(=O)c1ccc(-c2ccc3ncnc(Nc4ccc(F)cc4)c3c2)cc1,,10 µM (active)
NC1=N[C@H](c2ccc(Cl)cc2)N(c2ccc(S(=O)(=O)Nc3ncccn3)cc2)C(N)=N1,-2.11% [at 11.4 µM] (inactive),
O=C(O)c1cc(=O)c2c(Cl)cc(Cl)cc2[nH]1,-3.15% (inactive),
COCCn1c(=O)c(-c2ccccc2)nc2cnc(Oc3cccc(Cl)c3)nc21,-2.41% (inactive),
NS(=O)(=O)c1ccc(N=Nc2ncccc2O)cc1,-13% [at 11.4 µM] (inactive),
CCCN1C(=O)C2(/C(=C(\O)c3ccc4c(c3)OCCO4)C(=O)C(=O)N2CCCOC)c2ccccc21 (configuration not stated),16.7% (inactive),

Structure (SMILES),"activity, negative = inhibition",AC50
COc1cccc(Nc2nc(-c3ccc(O)cc3)cs2)c1,,8.91 µM (active)
C[C@H](O)[C@H](O)[C@@H]1CNc2nc(N)[nH]c(=O)c2N1,2.53% (inactive),
Cc1ccc(CS(=O)(=O)CCC(=O)NCc2cccs2)cc1,,11.2 µM (active)
N[C@](CC1c2ccccc2Oc2ccccc21)(C(=O)O)[C@@H]1C[C@@H]1C(=O)O,8.73% (inactive),
O=C(CNC(=O)c1ccco1)OC(C(=O)c1ccccc1)c1ccccc1 (configuration not stated),-7.29% (inactive),
Brc1ccc2ncnc(Nc3cccc4ccccc34)c2c1,,14.1 µM (active)
CCCNC(=O)OC[C@@H]1O[C@H](CCO/N=C2\c3cc(OC)ccc3O[C@H](c3cccc(OC)c3)[C@H]2O)C=C[C@@H]1Oc1ccc(OC)cc1,-1.45% [at 11.4 µM] (inactive),
Clc1ncccc1-c1nc2ccccc2n1Cc1ccccc1,,inactive
Cc1ccc(-n2c(C)nnc2SCC(=O)N2CCc3ccccc3C2)cc1C,0.438% (inactive),
COc1ccc(-c2cc(C(=O)Nc3nc4c(C)cccc4s3)c3ccccc3n2)cc1OC,,inactive
CCOC(=O)C1=C(C)NC(C)=C(C(=O)OC)[C@@H]1c1cccc([N+](=O)[O-])c1,-12% [at 25.6 µM] (inactive),
C=CCC(C)(NCc1ccccc1)c1ccco1 (configuration not stated),,3.98 µM (active)
Cn1c(/C=N/NC(=O)c2ccccc2Br)nc2ccccc21,-16.1% (inactive),
COc1ccc2[nH]cc(CCNc3ncnc4ccc(-c5ccc6c(c5)OCO6)cc34)c2c1,,2.51 µM (active)
CN(C)Cc1ccccc1-c1ccc2ncnc(NC3CCNCC3)c2c1,,10 µM (active)
O=C(Nc1ccccc1[N+](=O)[O-])C1C(c2ccccc2)=C1c1ccccc1,15.3% (inactive),
Cc1cnn(-c2cc(N/N=C/c3ccccc3)ncn2)c1,6.87% (inactive),
O=c1c(-c2cccs2)nc2cncnc2n1Cc1ccccc1,-2.29% (inactive),
NCCNC(=O)c1ncsc1-c1cccc(F)c1,-0.237% (inactive),
Cc1ccccc1-c1ccc2ncnc(N(C)C)c2c1,,20 µM (active)
Cc1cccc(-c2nc(CN3CCCC(C(=O)NC4CCCCC4)C3)c(C)o2)c1 (configuration not stated),,4.47 µM (active)
COC(=O)[C@](C)(N)Cc1ccc(O)cc1,4.18% (inactive),

# From PubChem BioAssay AID1851 (National Center for Advancing Translational Sciences (NCATS), 2009)
